In PubChem BioAssay AID1159580 (chemical genetic matrix, 2015):
Out of some 5,500 compounds screened, about 2,000 (36%) were called active. About 18% were inconclusive and are not listed. Cut-off read from the data, not from the text of the source: active = normalized growth mostly below about 0.91 (no sharp cut-off); inconclusive = no clear call, values can overlap the other calls; inactive = mostly above about 0.92. This is one part of the list.

Test: chemical genetic growth profiling, strain panel (AID 1159580);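 note: tested at 20 µM; growth read once vehicle control cultures reached saturation at 30 °C; 1 = growth at the plate median or of vehicle wells; lower values mean less growth of the strain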
Details: growth OD

Measured: normalized growth

CCC(C)C(=O)OC1CC2(C)C(c3ccoc3)OC(=O)CC23OC2(C)OC34C(OC(=O)C(C)C)C3(O)C(OC(=O)C5(C)OC5C)C5(C)CC3(O)C(C)(C5C(=O)OC)C14O2 (stereo unspecified)
inactive: S. cerevisiae deletion strains, locus YAL013W, strain DEP1, active compounds read low 1.02 | S. cerevisiae deletion strains, locus YBR021W, strain FUR4, active compounds read low 1.01 | S. cerevisiae deletion strains, locus YBR229C, strain ROT2, active compounds read low 1 | S. cerevisiae deletion strains, locus YCL029C, strain bik1, active compounds read low 1.04 | S. cerevisiae deletion strains, locus YDL035C, strain GPR1, active compounds read low 0.993 | S. cerevisiae deletion strains, locus YDL074C, strain BRE1, active compounds read low 1.01 | S. cerevisiae deletion strains, locus YDL101C, strain DUN1, active compounds read low 1.02 | S. cerevisiae deletion strains, locus YDL134C, strain PPH21, active compounds read low 1.01 | S. cerevisiae deletion strains, locus YDL185W, strain tfp1, active compounds read low 1.03 | S. cerevisiae deletion strains, locus YDL192W, strain arf1, active compounds read low 1.01 | S. cerevisiae deletion strains, locus YDR101C, strain arx1, active compounds read low 1.02 | S. cerevisiae deletion strains, locus YDR150W, strain NUM1, active compounds read low 1.02 | S. cerevisiae deletion strains, locus YDR162C, strain NBP2, active compounds read low 0.996 | S. cerevisiae deletion strains, locus YDR318W, strain mcm21, active compounds read low 1.03 | S. cerevisiae deletion strains, locus YDR388W, active compounds read low 1.02 | S. cerevisiae deletion strains, locus YDR502C, strain sam2, active compounds read low 1.03 | S. cerevisiae deletion strains, locus YEL061C, strain CIN8, active compounds read low 1.01 | S. cerevisiae deletion strains, locus YER110C, active compounds read low 1.02 | S. cerevisiae deletion strains, locus YER155C, strain BEM2, active compounds read low 1.02 | S. cerevisiae deletion strains, locus YER167W, strain BCK2, active compounds read low 1.02 | S. cerevisiae deletion strains, locus YGL078C, strain dbp3, active compounds read low 1.02 | S. cerevisiae deletion strains, locus YGL086W, strain mad1, active compounds read low 1 | S. cerevisiae deletion strains, locus YGL248W, strain PDE1, active compounds read low 1.01 | S. cerevisiae deletion strains, locus YGR078C, strain PAC10, active compounds read low 1.02 | S. cerevisiae deletion strains, locus YGR135W, strain pre9, active compounds read low 1.03 | S. cerevisiae deletion strains, locus YGR229C, strain SMI1, active compounds read low 1.03 | S. cerevisiae deletion strains, locus YGR252W, strain gcn5, active compounds read low 0.977 | S. cerevisiae deletion strains, locus YHR030C, strain SLT2, active compounds read low 1.02 | S. cerevisiae deletion strains, locus YHR079C, strain IRE1 (second series), active compounds read low 1.02 | S. cerevisiae deletion strains, locus YHR094C, strain hxt1, active compounds read low 1.01 | S. cerevisiae deletion strains, locus YHR129C, strain ARP1, active compounds read low 1.01 | S. cerevisiae deletion strains, locus YHR200W, strain rpn10, active compounds read low 1.04 | S. cerevisiae deletion strains, locus YIL066C, strain RNR3, active compounds read low 1.02 | S. cerevisiae deletion strains, locus YIL073C, strain SPO22, active compounds read low 1 | S. cerevisiae deletion strains, locus YIL125W, strain kgd1, active compounds read low 1.01 | S. cerevisiae deletion strains, locus YIR030C, strain dcg1, active compounds read low 1.02 | S. cerevisiae deletion strains, locus YJL095W, strain BCK1, active compounds read low 1.04 | S. cerevisiae deletion strains, locus YJL134W, strain LCB3, active compounds read low 1.01 | S. cerevisiae deletion strains, locus YJL168C, strain set2, active compounds read low 1.02 | S. cerevisiae deletion strains, locus YJL187C, strain SWE1 (second series), active compounds read low 1.03 | S. cerevisiae deletion strains, locus YJR043C, strain POL32, active compounds read low 1.04 | S. cerevisiae deletion strains, locus YJR075W, strain HOC1, active compounds read low 1.03 | S. cerevisiae deletion strains, locus YKL009W, strain mrt4, active compounds read low 0.994 | S. cerevisiae deletion strains, locus YKL068W, active compounds read low 1.01 | S. cerevisiae deletion strains, locus YKL085W, strain MDH1 (second series), active compounds read low 1.01 | S. cerevisiae deletion strains, locus YKL085W, strain MDH1, active compounds read low 1.01 | S. cerevisiae deletion strains, locus YKL190W, strain CNB1, active compounds read low 1 | S. cerevisiae deletion strains, locus YKR001C, strain vps1, active compounds read low 1.01 | S. cerevisiae deletion strains, locus YLR039C, strain RIC1, active compounds read low 0.862 | S. cerevisiae deletion strains, locus YLR058C, strain SHM2, active compounds read low 0.999 | S. cerevisiae deletion strains, locus YLR102C, strain apc9, active compounds read low 1.01 | S. cerevisiae deletion strains, locus YLR262C, strain YPT6, active compounds read low 0.77 | S. cerevisiae deletion strains, locus YLR268W, strain sec22, active compounds read low 1.05 | S. cerevisiae deletion strains, locus YLR330W, strain CHS5, active compounds read low 1.08 | S. cerevisiae deletion strains, locus YLR342W, strain FKS1 (second series), active compounds read low 1.01 | S. cerevisiae deletion strains, locus YLR371W, strain rom2, active compounds read low 1.03 | S. cerevisiae deletion strains, locus YLR418C, strain cdc73, active compounds read low 0.985 | S. cerevisiae deletion strains, locus YML016C, strain PPZ1, active compounds read low 1 | S. cerevisiae deletion strains, locus YML032C, strain rad52, active compounds read low 1.03 | S. cerevisiae deletion strains, locus YML124C, strain tub3, active compounds read low 1.01 | S. cerevisiae deletion strains, locus YMR078C, strain ctf18, active compounds read low 1.03 | S. cerevisiae deletion strains, locus YMR223W, strain ubp8, active compounds read low 0.999 | S. cerevisiae deletion strains, locus YMR263W, strain SAP30, active compounds read low 1.04 | S. cerevisiae deletion strains, locus YMR307W, strain GAS1, active compounds read low 0.923 | S. cerevisiae deletion strains, locus YNL067W, strain RPL9B, active compounds read low 1.03 | S. cerevisiae deletion strains, locus YNL128W, strain TEP1, active compounds read low 1.01 | S. cerevisiae deletion strains, locus YNL153C, strain GIM3, active compounds read low 1.03 | S. cerevisiae deletion strains, locus YNL233W, strain BNI4, active compounds read low 1.01 | S. cerevisiae deletion strains, locus YNL250W, strain rad50, active compounds read low 1.02 | S. cerevisiae deletion strains, locus YNL271C, strain bni1, active compounds read low 1.03 | S. cerevisiae deletion strains, locus YNL298W, strain CLA4, active compounds read low 1.03 | S. cerevisiae deletion strains, locus YNL307C, strain MCK1, active compounds read low 1.03 | S. cerevisiae deletion strains, locus YNL322C, strain KRE1, active compounds read low 1.02 | S. cerevisiae deletion strains, locus YNR052C, strain pop2, active compounds read low 1.02 | S. cerevisiae deletion strains, locus YOL006C, strain TOP1, active compounds read low 0.923 | S. cerevisiae deletion strains, locus YOL012C, strain htz1 1.81 | S. cerevisiae deletion strains, locus YOL147C, strain pex11, active compounds read low 1.03 | S. cerevisiae deletion strains, locus YOR061W, strain CKA2, active compounds read low 0.991 | S. cerevisiae deletion strains, locus YOR069W, strain VPS5, active compounds read low 1.01 | S. cerevisiae deletion strains, locus YOR136W, strain idh2, active compounds read low 1.01 | S. cerevisiae deletion strains, locus YOR144C, strain elg1, active compounds read low 1.01 | S. cerevisiae deletion strains, locus YOR184W, strain ser1, active compounds read low 1.04 | S. cerevisiae deletion strains, locus YOR316C, strain cot1, active compounds read low 1.02 | S. cerevisiae deletion strains, locus YPL055C, strain LGE1, active compounds read low 1.05 | S. cerevisiae deletion strains, locus YPL241C, strain CIN2, active compounds read low 1.01 | S. cerevisiae deletion strains, locus YPR119W, strain clb2, active compounds read low 1.01 | S. cerevisiae deletion strains, locus YPR141C, strain kar3, active compounds read low 1.03 | S. cerevisiae deletion strains, locus YPR163C, strain tif3, active compounds read low 1.02 | S. cerevisiae deletion strains, locus YPR167C, strain met16, active compounds read low 1.02 | S. cerevisiae deletion strains, strain wtn01, active compounds read low 1.03 | S. cerevisiae strains, strain wild type, active compounds read low 1
